According to publication PMC4336329 (PLoS ONE, 2015):
In all, about 310,000 compounds went through this assay and about 14,000 (4.5%) showed an effect of 50% or more. Effects have a minus sign here. Only a selection was taken, and strong results are over-represented in it overall.

What follows are compounds tested against human ether-à-go-go-related gene (hERG) potassium channel (human, UniProt Q12809) (assay: primary screen, population patch clamp on CHO cells stably expressing hERG; higher = less effect of the substance).
Chain of human ether-à-go-go-related gene (hERG) potassium channel (Q12809 whole entry, looked up): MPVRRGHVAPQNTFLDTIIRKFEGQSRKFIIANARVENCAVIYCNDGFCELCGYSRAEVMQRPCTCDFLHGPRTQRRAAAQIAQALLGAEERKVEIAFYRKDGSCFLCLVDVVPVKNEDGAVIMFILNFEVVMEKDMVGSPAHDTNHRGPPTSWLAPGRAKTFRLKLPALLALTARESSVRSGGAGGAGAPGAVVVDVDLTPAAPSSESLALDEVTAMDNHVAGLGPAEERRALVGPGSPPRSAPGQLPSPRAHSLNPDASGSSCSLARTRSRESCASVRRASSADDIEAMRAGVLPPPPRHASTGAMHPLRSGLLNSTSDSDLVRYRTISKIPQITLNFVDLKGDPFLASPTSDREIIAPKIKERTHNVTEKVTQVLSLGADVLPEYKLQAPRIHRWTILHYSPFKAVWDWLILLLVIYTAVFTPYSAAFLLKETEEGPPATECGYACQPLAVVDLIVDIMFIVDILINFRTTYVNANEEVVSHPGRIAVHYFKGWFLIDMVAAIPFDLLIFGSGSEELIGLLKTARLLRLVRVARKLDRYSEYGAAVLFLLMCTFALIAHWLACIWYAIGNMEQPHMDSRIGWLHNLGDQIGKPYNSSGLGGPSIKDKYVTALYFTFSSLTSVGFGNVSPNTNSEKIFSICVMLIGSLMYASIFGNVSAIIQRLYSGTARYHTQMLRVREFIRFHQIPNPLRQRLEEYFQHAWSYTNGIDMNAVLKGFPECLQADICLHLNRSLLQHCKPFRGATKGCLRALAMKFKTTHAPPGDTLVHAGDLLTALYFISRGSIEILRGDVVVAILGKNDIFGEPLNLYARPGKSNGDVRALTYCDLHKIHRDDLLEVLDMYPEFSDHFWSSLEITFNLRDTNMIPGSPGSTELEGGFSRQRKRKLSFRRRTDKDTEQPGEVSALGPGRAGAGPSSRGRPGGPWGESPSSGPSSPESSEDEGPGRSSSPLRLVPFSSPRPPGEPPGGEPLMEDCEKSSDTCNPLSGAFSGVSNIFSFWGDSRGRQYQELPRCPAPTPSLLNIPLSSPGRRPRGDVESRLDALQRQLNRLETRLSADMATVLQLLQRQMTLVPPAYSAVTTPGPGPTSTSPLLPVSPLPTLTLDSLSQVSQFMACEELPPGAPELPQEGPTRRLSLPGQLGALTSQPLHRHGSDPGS
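Also: peak tail current of the secondary pulse compared with the same well before compound.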

Structure (SMILES)	hERG current change (%, negative = inhibition) at 10uM [%]
Cc1ccccc1NC(=S)NC(NC(=O)CF)C(Cl)(Cl)Cl (stereo not drawn)	2.77
O=C(CN(C(=O)c1csnn1)c1cccc2c1CCCC2)NCc1ccccc1	-5.19
CNC(=S)N(Cc1cccs1)Cc1cc2ccc(OC)cc2[nH]c1=O	6.44
Br.CCn1c(=N)n(CC(=O)c2cccc([N+](=O)[O-])c2)c2ccccc21	12.1
CCCCOC(=O)c1ccc(NC(=O)/C=C/c2cccs2)cc1	-17.1
Clc1ccc(CSc2ccc(-c3cccnc3)nn2)cc1	-48.6
Cc1cccc(NC(=O)CCc2nc3sc4c(c3c(=O)[nH]2)CCCC4)c1	10.8
CN(C)c1nc(N)nc(-c2nc3ccccc3s2)n1	-3.77
NC(N)=Nc1nc(-c2ccccc2)c2cc(F)ccc2n1	-66.2
CCCc1cc(=O)oc2c(C)c(OCC(=O)NCCN3CCOCC3)ccc12	-31.6
CCOC(=O)c1cccc(OCC(O)CNCCOc2ccccc2F)c1 (stereo not drawn)	-63
Cc1ccccc1-c1nc(CN2CCC(C(=O)NCCCN3CCOCC3)CC2)c(C)o1	-10.8
Cc1nn(C)c(Cl)c1CN1CCCC(CO)(Cc2ccccc2)C1 (stereo not drawn)	-6.66
CCc1c(C)nc(SCC(=O)N2CCCCC2)[nH]c1=O	3.18
CC(C)CN1CCN(Cc2cccn2-c2ccc(Cl)cn2)CC1CCO (stereo not drawn)	-64.6
Nc1ccccc1NC(=O)c1ccccc1	2.34
COc1ccc(N2CCN(C(=O)c3ccc(S(=O)(=O)NCc4ccco4)cc3)CC2)cc1	-54.7
CC(C)Oc1ccc(CNCCC2(C(C)C)CCOC(C)(C)C2)cc1 (stereo not drawn)	-45.4
CCCCn1c(SC(C)C(=O)NCC2CCCO2)nc2cc(C(=O)OC)ccc2c1=O (stereo not drawn)	-44.9
COc1ccc2nc(C)cc(N3CCOCC3)c2c1	-14.6
COC(=O)c1ccc(/C=N/NC(=O)CC(=O)NCC(C)C)cc1	20.5
O=C(c1cc2sccc2n1Cc1ccc(F)cc1)N1CCCc2ccccc21	15.3

Structure (SMILES)	hERG current change (%, negative = inhibition) at 10uM [%]
O=C(NCCCN1CCCCCC1)c1cc2c(=O)oc3ccccc3c2s1	-60.5
O=C(NCCN1CCN(c2ccccc2)CC1)c1cccn2c(=O)c3cc(Cl)ccc3nc12	-45.4
CCCOc1ccc(C(C)(O)CN2CCOCC2)cc1 (stereo not drawn)	15.6
COc1cc(Cl)ccc1OCc1cc(C(=O)N(C)CCc2c(C)n[nH]c2C)no1	-19.5
CC(C)(C)c1cc(CCC(=O)NCc2ccccn2)cc(C(C)(C)C)c1O	-10.1
CC(C)c1ccc(OCc2ccc(C(=O)NN3CCN(C)CC3)o2)cc1	-31.7
COc1cc(NC(=O)NCC2CCN(Cc3ccc(C)cc3)CC2)cc(OC)c1OC	-0.392
COc1ccc(N2CCN(C(=O)COC(=O)CCOc3ccc(C)cc3)CC2)cc1	9.09
CSCC[C@H](NC(=O)N1CCn2c1nc1ccccc12)C(=O)NCc1ccco1	-19.1
CC(/C=N/n1c(-c2cc(C)[nH]n2)n[nH]c1=S)=C\c1ccccc1	14.7
CCOC(=O)c1ccc(NS(=O)(=O)c2cc3c4c(c2)CCN4C(=O)CC3)cc1	-9.74
CCc1ccc(CCOc2ccc(CC3SC(=O)NC3=O)cc2)nc1.Cl (stereo not drawn)	4.26
Cc1ccc2oc(=O)c3cc(C(=O)NCCCN4CCCC(C)C4)sc3c2c1 (stereo not drawn)	-34.9
Cc1cnc(C(=O)Nc2ccc(F)cc2)cn1	-0.2
Cc1ccc(N2CC(C(=O)N3CCC4(CC3)CC(=O)c3ccccc3O4)CC2=O)cc1 (stereo not drawn)	-71.6
O=C(NCc1ccc2c(c1)OCO2)c1ccccc1Cl	-2.6
CCN(CC)CC(=O)NC1CC(C)(C)Cc2c1cnn2-c1ccc(F)cc1 (stereo not drawn)	7.43
O=C(COC(=O)CCc1ccc(S(=O)(=O)N2CCOCC2)cc1)NC1CCCCCC1	-10.8
CC(NCC(O)COc1ccc(Br)cc1)c1ccccc1.Cl (stereo not drawn)	0.452
Cn1cc(CN2CCC(C(=O)Nc3ccc(Oc4ccccc4F)cc3)CC2)cn1	-65.6
COc1cccc(CNC(=O)CCC2CCCN(C(=O)Cc3ccccc3F)C2)c1 (stereo not drawn)	-7.61
Cc1ccc(NC(=O)C2CCCC2)cc1Cl	-2.92

Structure (SMILES)	hERG current change (%, negative = inhibition) at 10uM [%]
CCOC(=O)c1ccccc1NC(=O)c1c(O)[nH]c(=S)[nH]c1=O	15.6
Cc1ccccc1OCc1nnc(SCC(=O)O)n1-c1cccc(Cl)c1	5.63
Cl.c1ccc(Nc2nc(NCC3CCCO3)c3ccccc3n2)cc1 (stereo not drawn)	-31.2
Cc1ccc(N(Cc2ccco2)C(=O)c2cccc(S(=O)(=O)N(C)C)c2)cc1	-21.5
Cc1cccc(-n2c(SCC(=O)Nc3nnc(C)s3)nnc2-c2ccoc2C)c1	-63.9
CCOC(=O)C1CCCN(CCC(C)c2ccccc2)C1 (stereo not drawn)	-36.5
CCc1nnc(NC(=O)CN2CCN(c3nc(-c4ccccc4)cs3)CC2)s1	-11.8
Cc1ccc(C(=O)N/C(=C\c2ccc(-c3ccccc3[N+](=O)[O-])o2)C(=O)NCCCN2CCOCC2)cc1	-61.9
COC(=O)Cc1ccc(O)c(N)c1	9.82
CCN1CCC2(CCN(C(=O)c3cc(COc4cc(C)ccc4C)on3)C2)C1 (stereo not drawn)	-54.8
Cc1ccc(S(=O)(=O)N(C)/N=C/c2ccc(C(=O)O)cc2)cc1	-7.51
CCN(CC)C(=O)Cn1cc(C(=O)C(=O)N2CCN(c3ccccc3)CC2)c2ccccc21	-0.908
COCC1CCN(C(=O)c2cc(COc3ccccc3SC)on2)C1 (stereo not drawn)	-33.9
O=C(NC1CCN(S(=O)(=O)c2cccc(F)c2)CC1)c1ccc(F)cc1	14.6
O=C(CCCc1ccccc1)N1CCN(c2ccc([N+](=O)[O-])cc2)CC1	-64.7
N#CCC(=O)Nc1ccc(C(=O)OCC(=O)c2ccc3c(c2)OCCO3)cc1	10.5
O=C(Nc1cc2c3c(c1)CC(=O)N3CCC2)C1CCCCC1	-5.43
COc1cc(OC)cc(C(=O)NNC(=O)CCOc2ccccc2OC)c1	7.89
CCOC(=O)C1(CC2CCCCO2)CCN(Cc2cc3ccccc3[nH]2)CC1 (stereo not drawn)	-46.1
COc1cccc(NC(=S)N(C)C2CCN(C)CC2)c1	11
CC1CN(CCOc2ccc(Cl)c(Cl)c2)CC(C)O1.O=C(O)C(=O)O (stereo not drawn)	-5.18
CC(=O)Nc1ccc(C2C(=O)c3ccccc3C2=O)cc1	21.4

Structure (SMILES)	hERG current change (%, negative = inhibition) at 10uM [%]
COc1ccc(NC(=O)c2nc[nH]c2C(=O)N2CCN(c3ccccc3)CC2)cc1	3.64
COc1ccc(OC)c(S(=O)(=O)NC(C)c2ccc(-n3ccnc3)cc2)c1 (stereo not drawn)	-25.1
CC1=CC(C)(C)N(C(=O)CCl)c2ccccc21	-39.7
OCc1ccccc1SSc1ccccc1CO	14.5
CCN(CC)CCCNC(=O)c1[nH]c2ccccc2c1Sc1ccc(Cl)cc1	-89.5
CCOc1ccc2c(C)c(C(=O)O)oc2c1OCC	16.5
C/C(=N\NC(=O)CN1CCCCC1)c1cccc([N+](=O)[O-])c1	-25.9
COc1ccc2oc(=O)c(C(=O)N3c4ccccc4CC3C)cc2c1 (stereo not drawn)	-21.6
COc1ccc(CN2CCN(Cc3cc(=O)oc4cc(C)ccc34)CC2)c(OC)c1OC	-80.2
COc1ccc(NC(=O)CN2CCN(C(=S)NC3CCCC3)CC2)cc1	-39.1
O=C(NCc1ccco1)c1ccccc1NC(=O)C1CC(=O)N(c2ccc(Cl)cc2)C1 (stereo not drawn)	-78.4
COc1ccc(S(=O)(=O)NCc2ccccc2)cc1Br	6.25
COCc1cc(Sc2cccc(Cl)c2Cl)nc(-c2ccccc2)n1	9.15
Cc1c(C(=O)N(C)CCCCN2CCOCC2)oc2c(F)cccc12	4.14
O=C(COc1ccccc1Br)NCCc1nc2ccccc2[nH]1	-65.3
CCOC(=O)CNC(=O)c1cnn2cccnc12	2.78
O=C1C2CCCCN2C(=O)N1CCCCN1CCN(c2cccc(Br)c2)CC1 (stereo not drawn)	-61.4
CCOCCCNC(=O)c1cc2c(-c3ccc(Cl)cc3)nn(C)c2s1	9.31
COc1ccc(NC(=S)N(Cc2ccc(Cl)cc2)Cc2ccc(C(=O)O)cc2)cc1Cl	-3.51
CCCN1C2CCCC1CC(NC(=O)c1ccccc1F)C2 (stereo not drawn)	-21.7
Cc1nc2c(C)cccc2cc1C(=O)N/N=C/c1ccc(N(C)C)cc1	-9.49
